# This is part of a sample that, as a whole, favours compounds with a hit. Of some 83,000 tested, about 20% had one in any assay.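 In brief: 96-well plates, 48 h treatment, single concentration, percent growth endpoint.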 Values without a mark were called inactive. Active and inactive are the calls of the source. Rule for the calls: active = growth percent below 10; inactive = the rest.
# Test system: ACHN renal
# Assay: NCI-60 one-dose screen, 48 h (100 = growth as untreated, 0 = no growth, -100 = all killed)
# Conditions: 10 µM unless noted
row,SMILES,growth
1,C[C@H]1C=C(C[C@@H](O)CCCCCCCCCC[C@@H](O)[C@H]2CCC(=O)O2)C(=O)O1,96.8%
2,S=c1ssnc1-c1ccccn1,15.4%
3,CC1(C)N=C(N)N=C(N)N1c1cccc(CCCCc2ccccc2)c1,33%
4,O=[N+]([O-])c1cccc2cc(S(=O)(=O)O)ccc12,112%
5,CCOc1cccc(Nc2nc(N)nc3[nH]c4ccc(O)cc4c23)c1,40.8%
6,NN=C(c1ccc(Cl)cc1)c1ccc(Cl)cc1,101%
7,O=C(N/N=C1\SCC(=O)N1c1ccccc1)c1cc(-c2cc3ccccc3o2)nn1-c1ccccc1,91%
8,COc1ccc(N)c(S)c1,98.2%
9,Nn1c(SCC(=O)Nc2cc(Cl)c(Cl)cc2Cl)nnc1-c1cc(F)c(Cl)cc1Cl,210%
10,COc1cc(-c2nc3sc(C)cn3c2/C=C2\C(=O)Nc3ccccc32)c(Br)c(OC)c1OC,57%
11,CC(=S)Nc1ccccc1,97.4%
12,O=C(Nc1ccc(Cl)c(Cl)c1)Nc1ccc(Cl)c([N+](=O)[O-])c1,1.36% (active)
13,CCOC(=O)C(C)(CSSCC(C)(NC(=O)c1ccc2ccccc2c1)C(=O)OCC)NC(=O)c1ccc2ccccc2c1 (centres undefined),102%
14,O=C(NC(=S)Nc1ccc(Cl)cc1)c1ccccc1,101%
15,CSc1nc(N)nc2c1ncn2C,106%
16,O=C(O)c1cc2ccccc2cc1Nc1ccccc1,98.8%
17,O=C1CN(CCN2CC(=O)NC(=O)C2)CC(=O)N1,103%
18,c1nc(SC2=NCCN2)c2[nH]cnc2n1,54.2%
19,O=C(C[n+]1cccc(Br)c1)c1ccc2c(c1)CCCC2,108%
20,NS(=O)(=O)c1ccc(-n2nc(-c3ccc(Cl)cc3)ccc2=O)cc1,101%
21,O=[N+]([O-])c1ccc(NS(=O)(=O)c2ccccc2)c2ccccc12,63.6%
22,CCC1S/C(=N\N=C(/C)c2cccs2)N(c2ccccc2)C1=O (centres undefined),113%
23,Cc1cc(NCCN(C(C)C)C(C)C)nc(/N=C(\N)Nc2ccc(Cl)c(C(F)(F)F)c2)n1,-81.1% (active)
24,C=CCn1c(SCC(=O)Nc2ccc(/C(C)=N\O)cc2)nnc1-c1cc(-c2ccc(OC)cc2)nc2ccccc12,28.9%
